Experimental data reported in PubChem BioAssay AID588664 (The Scripps Research Institute Molecular Screening Center, 2011).
The campaign covered roughly 360,000 compounds. About 1,400 (0.39%) were called active. Cut-off read from the data, not from the text of the source: active = inhibition above about 5% (passing the limit was not always enough); inactive = the rest. What follows is part of a selection rich in actives, with near analogues and random picks from the rest.

Biological target: Tyrosine-protein kinase ABL1 (Homo sapiens) + Ras and Rab interactor 1 (Homo sapiens) (UniProt P00519+Q13671)
Experiment: inhibitors of Rin1-Abl protein binding, primary screen, biochemical, TR-FRET (AID 588664)
Conditions: at 7.35 µM, hits give high values

Chain of Tyrosine-protein kinase ABL1 (Homo sapiens) + Ras and Rab interactor 1 (Homo sapiens) (P00519 whole entry, looked up): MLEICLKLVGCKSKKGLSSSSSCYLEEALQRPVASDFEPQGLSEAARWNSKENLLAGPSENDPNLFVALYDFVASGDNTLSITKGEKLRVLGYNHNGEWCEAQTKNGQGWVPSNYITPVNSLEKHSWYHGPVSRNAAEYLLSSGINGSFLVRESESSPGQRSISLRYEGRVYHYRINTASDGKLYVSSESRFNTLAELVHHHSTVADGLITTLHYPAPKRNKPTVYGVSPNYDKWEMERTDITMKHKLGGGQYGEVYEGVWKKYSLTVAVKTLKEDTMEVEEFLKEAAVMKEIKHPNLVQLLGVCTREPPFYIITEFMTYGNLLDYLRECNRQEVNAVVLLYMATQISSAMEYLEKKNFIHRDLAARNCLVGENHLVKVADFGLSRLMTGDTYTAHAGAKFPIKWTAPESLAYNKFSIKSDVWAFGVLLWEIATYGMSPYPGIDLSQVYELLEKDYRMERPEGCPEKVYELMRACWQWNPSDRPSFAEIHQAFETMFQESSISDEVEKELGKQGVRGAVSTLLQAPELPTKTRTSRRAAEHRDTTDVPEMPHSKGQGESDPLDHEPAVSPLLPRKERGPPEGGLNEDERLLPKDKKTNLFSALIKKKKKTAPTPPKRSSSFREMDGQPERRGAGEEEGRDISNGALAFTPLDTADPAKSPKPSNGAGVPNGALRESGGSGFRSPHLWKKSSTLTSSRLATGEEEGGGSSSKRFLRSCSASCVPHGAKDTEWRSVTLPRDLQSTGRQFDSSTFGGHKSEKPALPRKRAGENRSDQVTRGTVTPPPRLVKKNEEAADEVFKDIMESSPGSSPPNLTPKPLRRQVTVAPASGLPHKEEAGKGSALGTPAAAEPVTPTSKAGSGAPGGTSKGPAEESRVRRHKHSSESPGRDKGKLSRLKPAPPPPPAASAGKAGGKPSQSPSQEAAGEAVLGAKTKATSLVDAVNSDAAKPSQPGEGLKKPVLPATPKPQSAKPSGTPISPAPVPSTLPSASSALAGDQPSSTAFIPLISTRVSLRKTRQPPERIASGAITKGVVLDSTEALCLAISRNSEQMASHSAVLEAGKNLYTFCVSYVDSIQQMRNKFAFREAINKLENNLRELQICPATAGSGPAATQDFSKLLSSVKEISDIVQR
Chain of Tyrosine-protein kinase ABL1 (Homo sapiens) + Ras and Rab interactor 1 (Homo sapiens) (Q13671 whole entry, looked up): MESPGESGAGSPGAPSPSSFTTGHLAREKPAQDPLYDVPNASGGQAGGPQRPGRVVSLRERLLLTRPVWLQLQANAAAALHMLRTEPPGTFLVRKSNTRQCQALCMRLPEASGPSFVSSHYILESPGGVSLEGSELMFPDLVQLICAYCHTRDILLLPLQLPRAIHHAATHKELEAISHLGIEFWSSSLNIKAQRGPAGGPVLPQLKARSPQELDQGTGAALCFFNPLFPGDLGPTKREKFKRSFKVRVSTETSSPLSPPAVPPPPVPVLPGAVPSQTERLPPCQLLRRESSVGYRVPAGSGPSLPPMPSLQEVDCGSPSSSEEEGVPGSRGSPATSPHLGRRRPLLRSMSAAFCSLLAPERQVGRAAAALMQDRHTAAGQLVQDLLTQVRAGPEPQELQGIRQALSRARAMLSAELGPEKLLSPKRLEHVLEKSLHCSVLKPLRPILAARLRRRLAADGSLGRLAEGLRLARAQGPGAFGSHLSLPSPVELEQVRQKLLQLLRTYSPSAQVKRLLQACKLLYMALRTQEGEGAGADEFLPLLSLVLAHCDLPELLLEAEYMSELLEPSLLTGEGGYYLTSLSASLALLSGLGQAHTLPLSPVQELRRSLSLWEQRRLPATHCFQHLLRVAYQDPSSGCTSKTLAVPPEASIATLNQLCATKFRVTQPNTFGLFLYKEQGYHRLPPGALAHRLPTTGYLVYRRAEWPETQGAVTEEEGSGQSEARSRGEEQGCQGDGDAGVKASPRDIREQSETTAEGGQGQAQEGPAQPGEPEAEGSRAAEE

Compound | inhibition
O=c1[nH]c2ccccc2n1C1CCN(C(c2ccccc2)c2nnnn2Cc2ccccc2)CC1 (stereo not given) | -0.41% (inactive)
CSCCC(c1nnnn1C(C)(C)C)N1CCC(n2c(=O)[nH]c3ccccc32)CC1 (stereo not given) | 19.1% (active)
CCc1nnc(NS(=O)(=O)c2ccc(N=Cc3c(O)n(-c4ccccc4)c(=O)[nH]c3=O)cc2)s1 | 4.11% (inactive)
COc1ccc(-n2nnnc2C(c2cccc3ccccc23)N2CCC(n3c(=O)[nH]c4ccccc43)CC2)cc1 (stereo not given) | 0.78% (inactive)
COc1ccc2[nH]c3c(c2c1)CCN[C@H]3C | -0.17% (inactive)
